The results in this text go back to the supplement of paper PMC8728848.

What all share (assay): glycan array binding signal (z-score within array); higher = stronger binding
Conditions in all cases: glycan notation: IUPAC condensed, linker removed

For assay [1], the system named is Gal(a1-3)Gal(b1-4)GlcNAc. The method in brief: (§1)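 Negative Z-scores can be read as non-binding. The Z-score is calculated within each array and then averaged across arrays of one protein sequence at different concentrations or buffers and across linkers. Arrays, 3228 in all, were curated from the Consortium for Functional Glycomics database and kept only where the protein sequence was available.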

The subject of assay [2] is Gal(a1-4)Gal(b1-4)Glc. The method in brief: as §1
The test system of assay [3] is Gal(a1-4)GlcNAc. The method in brief:
as §1

Assay [4] relates to Gal(a1-3)Gal(b1-4)GlcNAc(b1-3)GalNAc. The method in brief:
as §1

The subject of assay [5] is Gal(a1-3)[Gal(a1-4)]Gal(b1-4)GlcNAc. The method, boiled down:
as §1

Assay [6] deals with Gal(a1-3)Gal(b1-4)GlcNAc(b1-6)GalNAc. The method in brief:
as §1

The subject of assay [7] is Gal(a1-3)Gal(b1-4)[Fuc(a1-3)]GlcNAc(b1-2)Man(a1-3)[Gal(a1-3)Gal(b1-4)[Fuc(a1-3)]GlcNAc(b1-2)Man(a1-6)]Man(b1-4)GlcNAc(b1-4)GlcNAc. The method in brief:
as §1

Assay [8] relates to Gal(a1-3)Gal(b1-4)[Fuc(a1-3)]GlcNAc. The method in brief: as §1
For assay [9], the system named is Gal(a1-3)Gal. The method in brief:
as §1

Assay [10] relates to Gal(a1-4)Gal(b1-4)GlcNAc. The method, boiled down:
as §1

About 410 targets per protein were measured; listed, in parts, are those with the strongest signals and a random draw of the rest.

Consider “SpGH101 (Streptococcus pneumoniae), Q8DR60”, for which the “glycan array binding signal (z-score)” value in assay [1] is -0.162.

With Epa22, the “glycan array binding signal (z-score)” value in [2] is -0.375; in assay [3], 10.5.

For the substance BambL (Burhholderia ambifaria), Q0B4G1, the figures for the “glycan array binding signal (z-score)” value in [4] and in assay [5] were -0.314 and -0.316, respectively.

As to Wza (Escherichia coli), P0A930, the “glycan array binding signal (z-score)” value in assay [6] came to 3.84.

Consider AgI/IIC123-GFP (Streptococcus mutans), for which the “glycan array binding signal (z-score)” value in [3] is 0.706.

Take “AgI/II Vhelical-GFP (Streptococcus mutans)”: the “glycan array binding signal (z-score)” value in assay [7] is -0.151; in assay [8], -0.245.

For the substance Actinohivin (Actinomycete K97), the “glycan array binding signal (z-score)” value in assay [1] is -0.163; in assay [7], 0.092.

Consider LcI (Legionella pneumophila), for which the “glycan array binding signal (z-score)” value was -0.38 in assay [9] and -0.363 in assay [10].
